The supplement of paper PMC6555819

Columns and labels:
Assay in all cases: PBM binding z-score (relative to random genomic background probes); higher = stronger binding; sequences stand for … in GC…GCGATTGACAGCGTAGAATGAAGG
[1] = system: RARb homodimer (NR concentration 270 nM)
How it was run: (§1)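 Custom Agilent 4×180K protein-binding microarrays carried double-stranded probes. Their 34-nt variable regions held direct-repeat seeds, single-nucleotide variants, half-site ablations and random human genomic background sequences. Arrays were incubated 1 h with ligand-free nuclear receptor dimers in PBS pH 7.4, 2% milk, 0.02% Triton X-100, 1 mM DTT, 0.2 mg/mL BSA and 0.4 mg/ml salmon testes DNA. Antibodies against each partner (one per run) detected binding, and scanned fluorescence was regression-normalized. Binding z-scores use random background probes as reference.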

[2] = system: RARg:RXRa (NR concentration 270 nM, RXRa partner concentration 90 nM)
How it was run: as §1

[3] = system: RARg homodimer (NR concentration 270 nM)
How it was run: as §1

[4] = system: RXRa DBDmut IVT, anti-RXR (DBD mutation: RXRa K156A/R161A, NR concentration 90 nM)
How it was run: as §1

[5] = system: RXRa homodimer (NR concentration 180 nM)
How it was run: as §1

[6] = system: THRa:RXRa (NR concentration 90 nM, RXRa partner concentration 90 nM)
How it was run: as §1

[7] = system: THRa homodimer (NR concentration 90 nM)
How it was run: as §1

[8] = system: VDR homodimer (NR concentration 270 nM)
How it was run: as §1

Sequence	PBM binding z-score [1]	PBM binding z-score [2]	PBM binding z-score [3]	PBM binding z-score [4]	PBM binding z-score [5]	PBM binding z-score [6]	PBM binding z-score [7]	PBM binding z-score [8]
GCTGCTAGGTCAGGTTGGTCAGCAAACGGGTACG	2.84	2.72	3.54	0.377	1.03	1.92	0.409	0.182
TCTAGTTGGTCACGGAGGTCACACTCGACGGGTA	4.42	4.61	4.99	1.2	4.54	3.59	2.56	2.99
GCATATATGTAATACAAGGTGAAAGTCCGATTGT	0.691	0.257	0.615	0.612	0.52	2.79	1.14	-0.0295
CCTATTAGTTGACCATAAGGGCAATCGAAGCTCG	1.72	1.12	1.22	0.557	0.516	1.47	1.18	1.13
CAAGCTAGGTCACGAAAGGTCAAAGTCGAATGAC	5.98	8.18	8.58	2.43	8.62	5.11	2.29	3.61
AGAATGAGGTTATTAAGAACAGGGAATTGCGGTC	0.842	1.14	0.783	2.06	1.67	2.23	0.503	1.27
CCTACTGGGCCATCAGGTCATTGGTATCAACGTT	2.99	1.93	1.66	0.149	0.958	3.33	3.05	1.64
CGCACGAGGGCATGAGTTGATAGCAAATGCCGAT	1.2	1.1	1.72	2.41	0.956	1.3	0.0381	1.63
ACTATTAGTTGAGACGAGGGGAACCGATAGGTTG	-0.242	0.21	0.42	0.612	0.177	1.13	-0.473	0.00117
TCTTATAGGTAAAGGTGAAAGTCGAACGATATGA	1.59	1.84	1.45	1.1	2.43	1.39	0.153	0.315
TCGAGTAGGTTAGTCGCGGCATTCAGCCAACATA	-0.376	-0.336	-0.495	-0.209	-0.0361	-0.287	-1.14	-0.682
TGTCTAAGTTCAAAGGTAACGTAAGTATCCACAC	2.69	4.48	3.63	4.28	5.62	3.44	0.485	3.83
GGAACGAGGGCAAAGTTGATAGCCTCTGTCGACG	1.42	2.14	1.91	2.49	1.84	1.35	-0.295	1.54
TCGAGTAGTTTAGGGGCATTCAGAATGGCGTCGA	0.436	0.014	-0.0825	0.68	0.467	1.33	0.108	1.55
CCTATTAGTTGACCATAAGGACAACCGAAGCTCG	1.71	1.36	1.28	0.69	0.852	3.42	3.91	1.1
CCTGCTAGGTCAATGGGCAGCTAAAGCAGCTCGC	2.4	3.12	4.03	0.674	1.35	1.99	0.0215	-0.152
ACAGTCAGGTGAGTGAAGGTAACTCAGCTGGACG	-0.0774	0.2	0.617	-0.471	0.122	1.63	-0.205	-0.58
CAAACTAGGTCAATAGGTCAAAGTCCGCTTCCCG	5.26	7.95	6.55	2.03	6.54	3.62	1.05	2.03
CAAACTAGGTCAAGAGGTCGAAGTCCGCTTCCCG	4.4	6.21	5.88	1.72	5.59	3.34	1.01	2.2
TCTAGTTGTTCACGGAGGTCACACACGACGGGTA	4.05	3.97	3.7	1.18	4.36	3.39	2.47	3.06
TTACCAAGGTGAAGGTCGTTGAACCCTCTGTAGA	2.16	1.94	1.52	0.243	3	2.74	1	1.63
CCTCCTGGGCCATTCAGAGGTCATTGATCATATG	4.15	4.79	3.13	0.494	4	3.3	1.39	3.92
CCTTACGGATCACGAGGTTATAGCACGACGAGCG	1.15	0.741	0.714	0.575	1.62	1.52	1.08	1.06
CCTACTGGGCCATCAGGTCATTGAGATCAACGTT	2.68	2.15	2.06	0.124	1.43	3.28	2.88	1.89
ACTGACAGGTGATGAAGGTAACTCAGGCTATCAT	-0.0164	0.199	0.358	-0.478	0.16	0.769	-0.122	-0.152
ATCTCTAGGTAACCGAGTTCAGTGAATGCCGAAC	1.31	0.6	0.669	1.39	0.704	1.72	0.663	4.05
TCTTGGAGATCAGCAGGTTAAGAAAGCTGGCCAA	-0.0506	-0.0345	-0.56	0.285	0.182	0.0283	-0.695	-0.225
CAAACTAGGTCAAGAGGTCAAGGTCCGCTTCCCG	5.98	7.92	7.98	2.28	8.06	4.25	3.13	3.74
ACTAGCAGGCCAAGTTTGGGTCACGCAAACAAAG	2.72	3.25	2.19	-0.213	1.71	3.3	1.78	0.403
